Where “and” joins values, the source holds several entries; their conditions need not be identical. Equal entries are not always repeated. Where a structure was tested more than once in an assay, its records may differ in their call. Calls of active or inactive are those of the source. Rule for the calls: active = hit-call score of the fitted dose curve at least 0.9, where 1 is the maximum; inactive = score below 0.9.

Read-out in this assay: CD38, CD38 (gene 952)
As to the kind of experiment: BSK_SAg_CD38: BioMAP Diversity Plus: SAg Assay for CD38 Biomarker Activity (AID 2283087). To be noted: primary human HUVEC with PBMC; actives raise or lower the signal. On the procedure:
BSK_SAg is a cell-based, multiplexed-readout assay that uses umbilical vein endothelium and peripheral blood mononuclear cells, a human vascular primary cell co-culture, with measurements taken at 24 hours after chemical dosing in a 96-well plate.BSK_SAg_CD38 is one of 10 assay component(s) measured or calculated from the BSK_SAg assay. It is designed to make measurements of enzyme-linked immunosorbent assay, a form of binding reporter, as detected with fluorescence intensity signals by Enzyme-linked immunosorbent assay technology.Data from the assay component BSK_SAg_CD38 was analyzed into 1 assay endpoint. This assay endpoint, BSK_SAg_CD38, was analyzed with bidirectional fitting relative to DMSO as the negative control and baseline of activity. Using a type of binding reporter, gain or loss-of-signal activity can be used to understand changes in the signaling as they relate to the gene CD38. Furthermore, this assay endpoint can be referred to as a primary readout, because this assay has produced multiple assay endpoints where this one serves a signaling function. To generalize the intended target to other relatable targets, this assay endpoint is annotated to the cytokine intended target family, where the subfamily is other cytokine.
The levels of cell surface (or secreted, indicated by the prefix "s") biomarker endpoints were measured by ELISA. Overt cytotoxicity to cells in confluent adherent cultures (all systems other than the BT system) was assessed by measuring total protein levels using sulforhodamine B (SRB) staining in parallel cultures at the time of biomarker measurements, indicated as SRB endpoints. For proliferation assays for adherent cell types, individual cell types are cultured at sub-confluence and relative cell numbers quantified by SRB staining at time points optimized for each system (48 h: 3C and CASM3C systems; 72 h: BT and HDF3CGF systems; 96 h: SAg system). SRB was performed by staining cells with 0.1% SRB after fixation with 10% TCA and reading wells at 560 nm.Viability and proliferation of PBMC (T cells) was quantified by Alamar Blue reduction for the SAg and BT systems. For PBMC viability (referred to as PBMC Cytotoxicity within the assay endpoint names), cells were plated (75,000/well in a 96-well plate) and then chemical samples added for 1 h before addition of activators, SEB and TSST-1 (20 ng/mL final concentration each). Cells were incubated for 90 h. Then, Alamar Blue (20 uL/well) (Invitrogen, Cat DAL1100) was added for 6 h, and the plates were read with a fluorescence microplate reader at 546/580 nm (excitation/emission). For PBMC proliferation, cells were plated and activated as above but incubated for only 16 h prior to addition of Alamar Blue. Plates were read after 6 h.
On to `COC(=O)c1ccc(C(=O)OC)cc1`, for which the outcome was inactive. With `CCCCOCCOCCO`, the result was inactive. For `CC(C)CCCC(C)(C)O`, the result was inactive.

`C=C(F)C(=O)OC(C(F)(F)F)C(F)(F)F`: the outcome was inactive.

On to `CC(=O)CCC=C(C)CCC=C(C)C`, for which the result was inactive. Turning to `O=S1(=O)CC(Cl)(Cl)C(Cl)(Cl)C1`, the AC50 was 0.35 µM (active). As for `O=C(O)C(F)(F)C(F)(F)C(F)(F)C(F)(F)C(F)(F)C(F)(F)C(F)(F)C(F)F`, the outcome was inactive. `C=C(C)C(N)=O`: the result was inactive. Still for that read-out and setting: as for `O=S(=O)(O)C(F)(F)C(F)(F)OC(F)(F)C(F)(F)F`, the entry is “inactive”. As for `CC(C)(CO)CO`, the outcome was inactive. The same measure, in the same setting: next, `CC(=O)OCC=C(C)CCC=C(C)CCC=C(C)C`: “inactive”. In the case of `CC/C(=C(\c1ccccc1)c1ccc(OCCN(C)C)cc1)c1ccccc1`, the AC50 was 8.87 µM (active) and 7.95 µM (active). With `c1ccc(Sc2ccccc2)cc1`, the result was inactive. `Nc1ccc(N)c([N+](=O)[O-])c1`: the result was inactive. Consider `c1ccc(OCCOc2ccccc2)cc1`, for which the outcome was inactive and the AC50 is 1.49 µM (active).

Regarding `O=C(O)C(F)(F)OC(F)(F)C(F)(F)OC(F)(F)C(F)(F)C(F)(F)C(F)(F)F`, the AC50 was 41.9 µM (active) and the result was inactive.

On to `CC(C)(C)c1cccc(O)c1`, for which the outcome was inactive.

Consider `CCCCCCCC1CCCC1=O` (stereo not given), for which the outcome was inactive.

In the case of `C=CC(=O)OCC(CO)(COC(=O)C=C)COC(=O)C=C`, the AC50 is 0.34 µM (active). For `CC(C)Cc1ccc(C(C)C(=O)O)cc1` (stereo not given), the outcome was inactive. In the case of `c1ccc2c(c1)-c1ccc3ccc4cccc5cc-2c1c3c45`, the AC50 is 6.08 µM (active). In the case of `CCOC(=O)C=Cc1ccccc1`, the result was inactive. Take `CCCCCCCCCC(=O)OCC`: the result was inactive. For the molecule `C#C[C@]1(O)CC[C@H]2[C@@H]3CCc4cc(O)ccc4[C@H]3CC[C@@]21C`, the result was inactive. Same read-out and setting: next, `NC(=O)c1c(Cl)cccc1Cl`: “inactive”; `CC(=O)c1ccc(C)cc1`: “inactive”. For `CC=CC(=O)C1=C(C)C=CCC1(C)C`, the outcome was inactive. Regarding `COc1ccccc1NC(=O)CC(C)=O`, the outcome was inactive. For the molecule `CCCCN(CCO)CCO`, the outcome was inactive. Still for that read-out and setting: as for `CC1(C)[C@H](C=C(Cl)Cl)[C@H]1C(=O)OCc1cccc(Oc2ccccc2)c1`, the entry is “inactive”; as for `CC1=CC(C)C(C=O)C(C)C1` (stereo not given) (tested in a mixture with another compound), “inactive”. Consider `O=C(c1ccc(OCCN2CCCCC2)cc1)c1c(-c2ccc(O)cc2)sc2cc(O)ccc12`, for which the AC50 is 30.1 µM (active). Consider `C=C(C)C(=O)OCCC(F)(F)C(F)(F)C(F)(F)C(F)(F)C(F)(F)C(F)(F)C(F)(F)C(F)(F)F`, for which the outcome was inactive. Regarding `CCCO[Si](OCCC)(OCCC)OCCC`, the result was inactive. As for `C=C1CC/C=C(\C)CC[C@@H]2[C@@H]1CC2(C)C`, the AC50 is 30.7 µM (active). For the molecule `OCCN1CCOCC1`, the outcome was inactive. Regarding `C[C@]12CC[C@@H]3c4ccc(O)cc4CC[C@H]3[C@@H]1CC[C@@H]2O`, the AC50 was 16.7 µM (active).

Regarding `CCOC(=O)CCCCCCCCC(=O)OCC`, the result was inactive.

For orientation: AC50 means the concentration giving half of the maximal activity seen.

For the origin of these results see PubChem BioAssay (EPA / NIEHS).
